Screening data (PubChem)
RMI FANCM FP – RMI-FANCM interaction inhibition; FP signal (polarization) at 33 µM; Fluorescence polarization, RMI core complex with F-MM2 peptide; hits give low values; hit rate 0.58% among 70,000; in the data active = FP signal below about 40
* hit, by the source's call. This is one part of a sample in which hits are shown more often than they occur.

For O=C(NNC(=O)c1cccn(Cc2ccc(F)cc2)c1=O)c1ccc(F)cc1F the results were RMI FANCM FP 60.
For O=c1[nH]c(CSc2nc3ccccc3o2)nc2ccccc12 the results were RMI FANCM FP 55.
COc1ccc(Cn2cnc3c4ccccc4n(CC(=O)NCc4ccccc4)c3c2=O)cc1 was read as RMI FANCM FP 101.
For CC(=O)[C@]1(O)Cc2c(O)c3c(c(O)c2[C@@H](O[C@H]2C[C@H](N)[C@H](O)[C@H](C)O2)C1)C(=O)c1ccccc1C3=O the results were RMI FANCM FP -37.
Screening O=c1c(-c2ccccc2)coc2cc(O)cc(O)c12 returned RMI FANCM FP 33*.
For O=c1[nH]c(=S)c2c(n1Cc1ccco1)CCCC2 the results were RMI FANCM FP 63.
`Cc1ccc(-n2c3c(c(=S)[nH]c2=O)CCC3)cc1C` gave RMI FANCM FP 66.
O=C(O)C=Cc1ccc(O)c(O)c1 was read as RMI FANCM FP 60.
Screening CCOC(=O)c1c(N=Cc2ccc(N(CC)CC)cc2O)sc2c1CCCC2 returned RMI FANCM FP 80.
CC(=O)Nc1ccc(OCCCNC(=O)c2c(-c3ccccc3)noc2C)cc1 was read as RMI FANCM FP 63.
CCS(=O)(=O)N1CCc2ccc(NS(=O)(=O)c3cc(OC)ccc3OC)cc2C1 was read as RMI FANCM FP 65.
For Cc1ccccc1NC(=O)CSc1nc2c(-c3ccccc3)c[nH]c2c(=O)[nH]1 the results were RMI FANCM FP 62.
Cc1ccc(S(=O)(=O)N=C2C=CC(=O)C(Cl)=C2)c(C)c1 was read as RMI FANCM FP -12*.
Screening COC(=O)N1CCc2c(sc(NC(=O)c3ccc4ncsc4c3)c2C(N)=O)C1 returned RMI FANCM FP 75.
`O=C(O)c1cccc2cccc(C(=O)O)c12` gave RMI FANCM FP 53.
`CCOC(=O)Cn1cnc2c(oc3nc(-c4ccccc4)cc(-c4ccccc4)c32)c1=O` gave RMI FANCM FP 71.
For O=C(CSc1nncn1-n1cccc1)Nc1cc(Cl)ccc1Cl the results were RMI FANCM FP 55.
Screening O=C1c2cccc3cc([N+](=O)[O-])cc(c23)C(=O)N1CCc1ccccn1 returned RMI FANCM FP 45.
Screening C=CCOC(=O)C(C#N)c1nc2ccccc2nc1N1CCN(c2ccccc2)CC1 (stereo unspecified) returned RMI FANCM FP 29*.
For CN1C(=O)/C(=C\C=C\c2ccccc2)SC1=S the results were RMI FANCM FP 59.
`CC(=O)CCS(=O)(=O)c1ccc(C)cc1` gave RMI FANCM FP 55.
Fc1cc2[nH]cnc2cc1Cl was read as RMI FANCM FP 62.
For CC1CCC(C(C)C)C(OP(N)(=O)OC2CC(C)CCC2C(C)C)C1 (stereo unspecified) the results were RMI FANCM FP 66.
`COCCN1CCCc2ccc(NS(=O)(=O)c3ccccc3Cl)cc21` gave RMI FANCM FP 62.
For N#CCS(=O)(=O)c1ccc2c(c1)OCCO2 the results were RMI FANCM FP 57.
CCOC(=O)c1cc(-c2ccccc2)sc1NC(=O)CN1CCN(C)CC1 was read as RMI FANCM FP 66.
COCCCN1COc2ccc3cc(-c4cc(OC)ccc4OC)c(=O)oc3c2C1 was read as RMI FANCM FP 35*.
`CC(CCC(=O)N/N=C/c1c[nH]c2ccccc12)C1CCC2C3C(O)CC4CC(O)CCC4(C)C3CCC12C` (stereo unspecified) gave RMI FANCM FP 21*.
COc1ccccc1-c1cnn2c(N3CCN(Cc4ccccc4)CC3)cc(C)nc12 was read as RMI FANCM FP 60.
`O=C(O)c1cccc2c1-c1ccc(I)cc1C2` gave RMI FANCM FP 54.
CC(/C=C1\SC(=S)N(NC(=O)c2ccccc2Br)C1=O)=C\c1ccccc1 was read as RMI FANCM FP 70.
For CNN1C(=O)c2cccc3cccc(c23)C1=O the results were RMI FANCM FP 55.
`C[C@]12CCC(=O)C=C1CCC1C2C(=O)C[C@@]2(C)C1CC[C@]2(O)C(=O)CO` (stereo partly specified) gave RMI FANCM FP -7*.
Screening O=C1CC(c2ccc(O)cc2)Oc2cc(O)cc(O)c21 (stereo unspecified) returned RMI FANCM FP 63.
`COc1ccc(C(=O)NCCCn2nc(-c3ccccc3)ccc2=O)cc1OC` gave RMI FANCM FP 66.
`COc1cc([N+](=O)[O-])cc2sc(NC(=O)c3ccc(S(=O)(=O)N(C)C)cc3)nc12` gave RMI FANCM FP 75.
